Only some compounds are listed: those with a hit (about 3.7% of all), similar ones and a draw of the others.
tim10-1 inh: inhibits growth of tim10-1 mutant yeast | hit rate 2.2% among 330,000 | AID 463190 | S. cerevisiae tim10-1 ts strain growth, BacTiter-Glo, 24 h | inhibition, % at 20 µM;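 active = inhibition of at least 40%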;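 note: mutant grown at 25 °C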
TIM10 inh: TIM10 yeast growth inhibition | S. cerevisiae TIM10 strain growth, BacTiter-Glo luminescence, 24 h | hit rate 1.4% among 330,000 | AID 463195 | inhibition, % at 10 µM;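 active = inhibition of 40% or more at the single tested concentration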;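 note: wild-type TIM10 isogenic control strain grown at permissive 25 °C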
tim23-1 inh: growth inhibitors of tim23-1 mutant yeast. S. cerevisiae tim23-1 growth, BacTiter-Glo luminescence, 24 h. inhibition, % at 20 µM. hit rate 1.3% among 330,000;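 active = growth inhibition of the mutant yeast at or above 50%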;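 note: temperature-sensitive mutant grown at 25 °C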
PfHsp90 set2: reduces growth (ATP signal) of yeast expressing P. falciparum Hsp90 | AID 504621 | inhibition, % at 9.4 µM | S. cerevisiae expressing PfHsp90, BacTiter-Glo ATP, 48 h; yeast lacking PDR1 and PDR3 efflux regulators | hit rate 0.32% among 310,000;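 active = every replicate shows inhibition above about 80%, whatever the replicate mean, limit read from the data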
NLRP3 yeast inh: inhibitors of NALP3 inflammasome in yeast; Yeast reconstituted NLRP3/ASC/caspase-1, beta-gal luminescence, 24 h; inhibition, % at 10 µM; hit rate 0.39% among 330,000; AID 2825;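 active = inhibition of 50% or more; inactive = inhibition below 50%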
NALP3 confirm: NALP3 inhibition confirmation in yeast | shares compounds with NLRP3 yeast inh | yeast expressing human NALP3, luminescence | inhibition, % at 10 µM | hit rate 81% among 1,300 | AID 435006; in the data active = inhibition above about 48%
Casp1 ASC ctr: active in yeast caspase-1-ASC counter-screen for NALP3 inhibitors | shares compounds with NLRP3 yeast inh | yeast expressing Caspase-1-ASC, luminescence counter screen | inhibition, % at 10 µM | hit rate 66% among 1,000 | AID 488784
NALP3 retest: yeast NALP3 inhibition, confirmed on retest | AID 488794 | yeast expressing human NALP3, luminescence read-out | shares compounds with NLRP3 yeast inh | inhibition, % at 10 µM | hit rate 53% among 1,000
A number is an active result; n = inactive; x = not tested or not shown. Cut-off read from the data, not from the text of the source, unless noted: active = inhibition above about 50%; inactive = the rest.

SMILES	tim10-1 inh	TIM10 inh	tim23-1 inh	PfHsp90 set2	NLRP3 yeast inh	NALP3 confirm	others
O=[N+]([O-])/C=C/c1c(Cl)cccc1Cl	x	x	x	144.8	x	x
O=C(O)C1CC2(Cl)C(Cl)=C(Cl)C1(Cl)C2(Cl)Cl (centres undefined)	x	x	x	n	x	x
O=c1c2ccccc2nc(-c2ccc(-c3ccccc3)cc2)n1-c1ccncc1	n	n	n	107.0	n	x
Cc1cccc(N=C2c3cc([N+](=O)[O-])ccc3-c3c2cc([N+](=O)[O-])cc3[N+](=O)[O-])c1	x	x	x	107.3	x	x
CCOC(=O)c1c(-n2c(C)cc(C=C3C(=O)NC(=S)NC3=O)c2C)sc2c1CCCC2	n	n	n	108.6	n	x
COc1cccc(N2C(=O)NC(=O)/C(=C/c3ccc4c(c3)Cc3ccccc3-4)C2=O)c1	n	n	n	n	n	x
Cn1c(O)c(C(=Nc2ccc(F)cc2)c2ccccc2Cl)c(=O)n(C)c1=O	n	n	n	106.2	n	x
CN1CCN(C(=O)COc2ccc(S(=O)(=O)NC3CCCCC3)cc2Cl)CC1	n	n	n	n	n	x
CC(OC(=O)c1cn(C)c2ccccc12)C(=O)N(C)c1ccccc1 (centres undefined)	n	n	n	n	n	x
C[C@]12CC[C@H](O)C[C@H]1CC[C@@H]1[C@@H]2CC[C@]2(C)C(=O)CC[C@@H]12	n	n	n	n	54.2	67.5	Casp1 ASC ctr=64.5;NALP3 retest=56.1
Clc1ccc(COC(Cn2ccnc2)c2ccc(Cl)cc2Cl)c(Cl)c1 (centres undefined)	n	n	n	81.1	n	x
C[C@]12CC[C@@H](O)C[C@H]1CC[C@@H]1[C@@H]2CC[C@]2(C)C(=O)CC[C@@H]12	n	n	n	n	66.0	72.5	Casp1 ASC ctr=70.5;NALP3 retest=60.4
C[C@]12CCC3C(CC[C@@H]4CC(=O)CC[C@]34C)C1CC[C@@H]2O (some centres undefined)	n	n	n	n	68.0	57.8
COc1cc(O)cc2c1cc([N+](=O)[O-])c1c(C(=O)O)cc3c(c12)OCO3	n	n	n	n	n	x
CC(C)COC(=O)c1ccccc1C(=O)OCC(C)C	n	n	n	n	n	x
CC12CCC3C(CCC4C/C(=N/O)CCC43C)C1CCC2O (centres undefined)	n	n	n	n	62.6	n	Casp1 ASC ctr=62.6;NALP3 retest=n
COCCCNP1(=O)OCC(C)([N+](=O)[O-])CO1 (centres undefined)	x	x	x	n	x	x
C[C@]12CCC3C(CC[C@H]4C[C@@H](O)CC[C@]34C)C1C[C@@H](O)C2=O (some centres undefined)	n	n	n	x	n	x
COc1ccc(-n2c(/C=C/c3ccc(O)c(OC)c3)nc3ccccc3c2=O)cc1	n	n	n	n	n	x
CCN(CC)c1ccc(/C=C/[N+](=O)[O-])cc1	n	n	n	n	n	x
COC1=CC2C3Cc4ccc(OC)c(O)c4C2(CCN3C)CC1=O (centres undefined)	x	x	x	n	x	x
CCCCCCn1c(O)c(C=NCCCn2ccnc2)c(=O)[nH]c1=O	n	n	n	n	n	x
CCOc1cc2c(cc1OCC)-n1cccc1C(c1cccc(OCC)c1O)NC2 (centres undefined)	n	n	n	n	n	x
COc1ccc(/C=C/C=C2C(=O)NC(=S)NC2=O)cc1	x	x	x	n	x	x
C[C@]12CCC(=O)C[C@@H]1CC[C@@H]1[C@@H]2CC[C@]2(C)[C@@H](O)CC[C@@H]12	n	n	n	x	50.1	54.7	Casp1 ASC ctr=59.6;NALP3 retest=n
SMILES	tim10-1 inh	TIM10 inh	tim23-1 inh	PfHsp90 set2	NLRP3 yeast inh	NALP3 confirm	others
CC[C@H](C)/C=C(C)/C=C/C1=CC2=C(Cl)C(=O)[C@](C)(OC(C)=O)C(=O)C2=CO1	n	n	n	105.1	n	x
CC(=NNC(=S)N1CC2CCC(CC2)C1)c1nccs1	x	x	x	121.4	x	x
O=C(CCN1CC1)OCCOC(=O)CCN1CC1	x	x	x	n	x	x
C[C@]12CCC3C(C1CCC2=O)[C@H](O)C[C@H]1C[C@@H](O)CC[C@]31C (some centres undefined)	n	n	n	n	n	x
O=C1C=CC(=O)C2C1C1(Cl)C(Cl)=C(Cl)C2(Cl)C1(Cl)Cl (centres undefined)	x	x	x	91.9	x	x
CCOP(=O)(CCP(=O)(OCC)OCC)OCC.C[CH2][Sn]([Cl])([Cl])[CH2]C	x	x	x	n	x	x
C[C@]12CCC3C(CC[C@@H]4C[C@H](O)CC[C@]34C)C1CCC2=O (some centres undefined)	n	n	n	n	73.2	72.0	Casp1 ASC ctr=72.2;NALP3 retest=51.5
C[C@]12C[C@@H](O)[C@H](O)CC1=CCC1C2CC[C@@]2(C)C1CC[C@@H]2O (some centres undefined)	n	n	n	n	58.3	55.0
CSc1ccc(C(=O)C2CCCN(CCCn3cccn3)C2)cc1 (centres undefined)	n	n	n	n	n	x
CC(=O)OC1C(=O)OCC23CCC4(C)OC4C2OC2CC(OC(=O)C=CC=CC(=O)OCCC1C)C3(C)C21CO1 (centres undefined)	x	x	x	131.0	x	x
CCCCCCC(Cl)(Cn1ccnc1)c1ccccc1 (centres undefined)	n	n	n	101.4	n	x
CCn1nc(-c2cccs2)nc2c(=O)n(C)c(=O)nc1-2	x	x	x	107.7	x	x
CC(C)(C)C(O)C(Oc1ccc(Cl)cc1)n1cncn1 (centres undefined)	n	n	n	101.8	n	x
C[CH2][Hg][S]c1ccccc1C(=O)O	n	n	n	108.6	97.6	99.4	Casp1 ASC ctr=99.6;NALP3 retest=98.7
C[C@]12CC(=O)CC1CCC1C2CC[C@@]2(C)C1CC[C@@H]2O (some centres undefined)	n	n	n	n	59.7	61.2	Casp1 ASC ctr=62.8;NALP3 retest=n
CC(=O)OC1(C)CC(C)C(=O)C(C(O)CC2CC(=O)NC(=O)C2)C1 (centres undefined)	x	x	x	105.2	x	x
C[C@]12CCC3[C@@H](CC[C@H]4C[C@@H](O)CC[C@]34C)C1CCC2=O (some centres undefined)	n	n	n	n	59.1	70.8
CC1(C)C(=O)CC[C@@]2(C)C1=CCC1C2CC[C@]2(C)C(=O)CCC12 (some centres undefined)	n	n	n	n	58.8	47.7
C[C@]12CCC(=O)CC1CCC1C2CC[C@]2(C)C(OC(=O)CCC(=O)O)CCC12 (some centres undefined)	n	n	n	n	n	x
C[C@]12CCC3C(CC[C@H]4C[C@@H](O)CC[C@]34C)[C@H]1CC[C@H]2O (some centres undefined)	n	n	n	n	51.1	57.5
CC12CCC3C(CCC4CC(=O)OCC43C)C1CCC2O (centres undefined)	x	x	x	n	x	x
COc1ccc2ccccc2c1CNCCc1ccccc1	n	n	n	n	n	x
